# Measurements from PMC4081100, “A DNA-binding-site landscape and regulatory network analysis for NAC transcription factors in Arabidopsis thaliana”.
# Molecular target: GST-WRKY1(266-371) (Arabidopsis thaliana, UniProt Q9SI37 266-371)
# Test: universal protein binding microarray (PBM); transcription factors of Arabidopsis thaliana; high values mean tight binding
# Conditions: protein: recombinant; tags: GST; dsDNA, one strand shown
# In short: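 Cells were induced to make GST-tagged NAC-domain, full-length or DNA-binding-domain proteins, and zinc acetate was added for zinc-finger proteins. These proteins were purified on glutathione–Sepharose 4B, quantified by A280 or anti-GST western blot, and applied in duplicate at 200 to 500 nM final to custom all-10-mer Agilent 4 × 180K arrays that primer extension had made double-stranded. Binding is given as the normalised enrichment score (E-score) for scored gapped and ungapped 8-mers.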
# Chain of GST-WRKY1(266-371) (Q9SI37 266-371): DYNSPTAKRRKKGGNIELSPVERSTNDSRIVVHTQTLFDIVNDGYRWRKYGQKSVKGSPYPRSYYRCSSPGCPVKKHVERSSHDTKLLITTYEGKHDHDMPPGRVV
row,Sequence,binding signal
1,ACCAGTCA,0.421 E-score
2,CGAAGACC,0.436 E-score
3,CTCTGACC,0.458 E-score
4,TCGGGTCA,0.434 E-score
5,CAAGACCG,0.405 E-score
6,CTATGACC,0.412 E-score
7,AGGTCGTC,0.416 E-score
8,GACTTTGA,0.432 E-score
9,AAGACCAG,0.427 E-score
10,GGTCGTCA,0.41 E-score
11,CCAGGTCA,0.408 E-score
12,GAGGTCAA,0.485 E-score
13,CGGTCCAC,0.434 E-score
14,CGGTCGTC,0.41 E-score
15,CTTGGTCA,0.429 E-score
16,CAACGACC,0.421 E-score
17,GGTCAGAA,0.444 E-score
18,ACCGGTCA,0.463 E-score
19,GCTTGACC,0.482 E-score
20,CTAGGTCA,0.428 E-score

row,Sequence,binding signal
1,GGGGGTCA,0.423 E-score
2,ACGACCAG,0.403 E-score
3,GGGTCAGA,0.432 E-score
4,ATCTTGAC,0.47 E-score
5,GCTCTGAC,0.403 E-score
6,CGGTCAAG,0.483 E-score
7,GCCGTCAA,0.402 E-score
8,AGCGGTCA,0.422 E-score
9,GCGAGTCA,0.414 E-score
10,GCCGGTCA,0.459 E-score
11,CGTGGACC,0.444 E-score
12,GCTGACCC,0.444 E-score
13,GCTTTGAC,0.466 E-score
14,GGTCTGAC,0.441 E-score
15,CGGTCAGC,0.458 E-score
16,CGGTTGAC,0.475 E-score
17,CGGTCTTC,0.438 E-score
18,CCGAGTCA,0.409 E-score
19,GGTCAGCA,0.456 E-score
